# Measured values: PMC7862700, “An all-to-all approach to the identification of sequence-specific readers for epigenetic DNA modifications on cytosine”
# How the values were obtained:
# Assay in all cases: DAPPL (digital affinity profiling via proximity ligation, sequencing); 10 mM Tris-HCl pH 7.5, 50 mM NaCl, 1 mM DTT, 4% glycerol, room temperature, 30 min; GST-TFs on glutathione beads, 16-mer random dsDNA library, 0.1% formaldehyde crosslink after washing; high values mean tight binding
# FLI1 = biological target: T1, FLI1 (Homo sapiens, UniProt Q01543 1-452); details: protein: recombinant; tags: N-terminal GST; dsDNA, one strand shown
# T1 sequence: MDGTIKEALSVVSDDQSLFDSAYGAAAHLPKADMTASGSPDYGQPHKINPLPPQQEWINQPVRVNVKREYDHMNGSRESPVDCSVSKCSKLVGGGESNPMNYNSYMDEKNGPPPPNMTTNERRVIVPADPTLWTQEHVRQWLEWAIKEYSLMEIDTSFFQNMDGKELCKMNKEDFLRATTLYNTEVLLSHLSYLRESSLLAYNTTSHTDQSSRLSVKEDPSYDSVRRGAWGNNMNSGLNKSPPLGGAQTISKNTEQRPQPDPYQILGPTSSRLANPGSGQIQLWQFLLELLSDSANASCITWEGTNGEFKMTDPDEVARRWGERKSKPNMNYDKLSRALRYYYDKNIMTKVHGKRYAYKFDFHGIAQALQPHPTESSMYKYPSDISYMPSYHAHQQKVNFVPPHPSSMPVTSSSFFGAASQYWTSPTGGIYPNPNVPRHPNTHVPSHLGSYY
# How it was run: (§1)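 After expression in yeast as GST fusions, human transcription factors were bound to glutathione beads, DNA-barcoded and mixed with a tag-only sample. The pools were incubated with 200 nmole of a 16-mer random double-stranded DNA library in Tris/NaCl/DTT/glycerol buffer (30 min, room temperature), washed and crosslinked with 0.1% formaldehyde. Proximity ligation with BsaI/T4 ligase ran for 1 h at 37 °C, before PCR amplification and sequencing on an Illumina NextSeq500. Binding signal is a hexamer's read frequency for a factor divided by its frequency for the tag-only sample.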
# ELK1 = biological target: T2, ELK1 (Homo sapiens, UniProt P19419 1-428); details: protein: recombinant; tags: N-terminal GST; dsDNA, one strand shown
# T2 sequence: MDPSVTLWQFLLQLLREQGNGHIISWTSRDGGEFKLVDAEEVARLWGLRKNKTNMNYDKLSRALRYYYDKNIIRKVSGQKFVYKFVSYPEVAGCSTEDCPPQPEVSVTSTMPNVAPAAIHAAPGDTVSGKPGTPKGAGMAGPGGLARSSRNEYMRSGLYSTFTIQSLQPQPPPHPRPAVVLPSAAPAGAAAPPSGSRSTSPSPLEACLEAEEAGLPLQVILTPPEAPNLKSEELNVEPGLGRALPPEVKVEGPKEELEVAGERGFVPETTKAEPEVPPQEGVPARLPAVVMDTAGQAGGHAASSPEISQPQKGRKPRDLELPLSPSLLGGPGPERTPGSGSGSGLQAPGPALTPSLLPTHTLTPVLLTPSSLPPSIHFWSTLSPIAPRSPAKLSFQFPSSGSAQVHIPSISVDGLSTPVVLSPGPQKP
# How it was run: as §1
# GABPA = biological target: T3, GABPA (Homo sapiens, UniProt Q06546 1-454); details: protein: recombinant; tags: N-terminal GST; dsDNA, one strand shown
# T3 sequence: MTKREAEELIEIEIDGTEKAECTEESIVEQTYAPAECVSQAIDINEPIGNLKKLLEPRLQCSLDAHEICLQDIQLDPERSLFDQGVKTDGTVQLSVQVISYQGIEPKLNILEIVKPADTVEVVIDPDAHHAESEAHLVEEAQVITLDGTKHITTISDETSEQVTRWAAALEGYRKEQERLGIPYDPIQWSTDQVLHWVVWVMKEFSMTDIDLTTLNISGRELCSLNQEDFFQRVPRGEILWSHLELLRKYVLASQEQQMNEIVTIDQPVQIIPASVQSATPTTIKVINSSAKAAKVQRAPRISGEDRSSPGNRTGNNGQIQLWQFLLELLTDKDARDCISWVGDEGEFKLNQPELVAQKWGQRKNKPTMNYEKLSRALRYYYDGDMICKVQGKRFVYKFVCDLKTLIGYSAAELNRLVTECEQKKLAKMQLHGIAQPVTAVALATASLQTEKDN
# How it was run: as §1
# ERG = biological target: T4, ERG (Homo sapiens, UniProt P11308 1-479); details: protein: recombinant; tags: N-terminal GST; dsDNA, one strand shown
# T4 sequence: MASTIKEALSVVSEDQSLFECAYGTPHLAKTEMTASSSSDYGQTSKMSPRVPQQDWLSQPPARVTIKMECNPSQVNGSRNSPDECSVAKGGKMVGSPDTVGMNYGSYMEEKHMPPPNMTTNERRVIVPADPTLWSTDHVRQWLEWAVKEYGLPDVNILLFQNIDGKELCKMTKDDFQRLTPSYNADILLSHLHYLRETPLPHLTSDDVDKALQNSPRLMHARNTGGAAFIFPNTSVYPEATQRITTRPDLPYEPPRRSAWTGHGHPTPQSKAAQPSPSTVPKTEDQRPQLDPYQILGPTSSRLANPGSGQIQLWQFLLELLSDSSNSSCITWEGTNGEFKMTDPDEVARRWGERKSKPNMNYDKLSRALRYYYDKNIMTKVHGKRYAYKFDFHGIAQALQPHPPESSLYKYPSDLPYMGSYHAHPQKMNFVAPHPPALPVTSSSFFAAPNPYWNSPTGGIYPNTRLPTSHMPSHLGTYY
# How it was run: as §1
# ELF1 = ELF1 (Homo sapiens, UniProt P32519 1-619); details: protein: recombinant; tags: N-terminal GST; dsDNA, one strand shown
# Sequence of ELF1 (P32519 whole entry): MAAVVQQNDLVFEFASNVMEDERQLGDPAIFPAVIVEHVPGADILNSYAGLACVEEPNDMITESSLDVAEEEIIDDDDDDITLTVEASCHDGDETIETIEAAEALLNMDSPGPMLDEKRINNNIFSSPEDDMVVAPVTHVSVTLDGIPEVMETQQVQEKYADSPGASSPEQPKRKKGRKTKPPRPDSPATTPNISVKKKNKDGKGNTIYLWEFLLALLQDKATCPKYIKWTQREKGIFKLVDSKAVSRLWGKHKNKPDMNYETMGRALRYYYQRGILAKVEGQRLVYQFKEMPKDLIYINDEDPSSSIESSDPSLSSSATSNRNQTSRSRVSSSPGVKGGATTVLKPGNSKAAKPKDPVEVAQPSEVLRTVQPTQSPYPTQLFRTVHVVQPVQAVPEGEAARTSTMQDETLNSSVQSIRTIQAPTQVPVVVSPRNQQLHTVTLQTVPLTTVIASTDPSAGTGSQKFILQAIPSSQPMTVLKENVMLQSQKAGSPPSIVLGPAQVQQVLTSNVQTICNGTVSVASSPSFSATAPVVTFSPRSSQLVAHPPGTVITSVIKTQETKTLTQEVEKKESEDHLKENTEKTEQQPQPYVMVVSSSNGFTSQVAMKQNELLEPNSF
# How it was run: as §1
# EHF = biological target: T5, EHF (Homo sapiens, UniProt Q9NZC4 1-300); details: protein: recombinant; tags: N-terminal GST; dsDNA, one strand shown
# T5 sequence: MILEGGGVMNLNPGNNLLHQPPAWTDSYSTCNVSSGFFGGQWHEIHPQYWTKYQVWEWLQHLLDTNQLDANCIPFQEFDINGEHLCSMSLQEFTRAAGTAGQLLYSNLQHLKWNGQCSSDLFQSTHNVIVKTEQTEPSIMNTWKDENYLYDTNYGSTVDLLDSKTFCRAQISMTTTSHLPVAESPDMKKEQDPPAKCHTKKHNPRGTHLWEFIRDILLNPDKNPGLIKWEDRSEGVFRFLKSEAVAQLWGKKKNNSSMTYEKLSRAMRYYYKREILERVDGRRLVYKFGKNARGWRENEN
# How it was run: as §1
# SPI1 = SPI1 (Homo sapiens, UniProt P17947 1-270); details: protein: recombinant; tags: N-terminal GST; dsDNA, one strand shown
# How it was run: as §1
# SPIB = SPIB (Homo sapiens, UniProt Q01892 1-262); details: protein: recombinant; tags: N-terminal GST; dsDNA, one strand shown
# Sequence of SPIB (Q01892 whole entry): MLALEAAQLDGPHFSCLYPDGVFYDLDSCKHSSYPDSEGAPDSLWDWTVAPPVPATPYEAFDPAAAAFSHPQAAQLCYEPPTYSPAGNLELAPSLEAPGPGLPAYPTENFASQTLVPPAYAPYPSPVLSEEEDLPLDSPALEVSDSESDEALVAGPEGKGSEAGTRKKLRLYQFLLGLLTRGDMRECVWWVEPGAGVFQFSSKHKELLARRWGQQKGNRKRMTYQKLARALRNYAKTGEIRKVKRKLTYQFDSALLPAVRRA
# How it was run: as §1
# ELK3 = biological target: T6, ELK3 (Homo sapiens, UniProt P41970 1-407); details: protein: recombinant; tags: N-terminal GST; dsDNA, one strand shown
# T6 sequence: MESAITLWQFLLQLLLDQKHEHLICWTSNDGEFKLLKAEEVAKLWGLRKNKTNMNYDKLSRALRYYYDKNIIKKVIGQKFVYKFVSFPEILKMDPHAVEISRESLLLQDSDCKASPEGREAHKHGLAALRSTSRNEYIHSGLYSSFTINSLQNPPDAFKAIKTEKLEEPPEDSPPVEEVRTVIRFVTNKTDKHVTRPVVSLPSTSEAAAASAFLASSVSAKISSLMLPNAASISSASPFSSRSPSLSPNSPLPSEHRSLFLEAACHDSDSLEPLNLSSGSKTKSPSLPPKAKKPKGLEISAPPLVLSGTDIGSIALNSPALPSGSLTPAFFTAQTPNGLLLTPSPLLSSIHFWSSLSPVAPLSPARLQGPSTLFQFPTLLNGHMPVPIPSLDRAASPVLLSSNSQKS
# How it was run: as §1
# FEV = biological target: T7, FEV (Homo sapiens, UniProt Q99581 1-238); details: protein: recombinant; tags: N-terminal GST; dsDNA, one strand shown
# T7 sequence: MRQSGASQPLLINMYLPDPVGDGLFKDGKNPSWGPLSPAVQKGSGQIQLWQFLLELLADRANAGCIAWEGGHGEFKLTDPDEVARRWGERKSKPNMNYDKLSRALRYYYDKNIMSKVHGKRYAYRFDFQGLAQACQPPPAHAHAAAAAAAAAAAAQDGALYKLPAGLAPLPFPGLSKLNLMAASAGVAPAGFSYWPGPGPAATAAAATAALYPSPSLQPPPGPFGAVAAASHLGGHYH
# How it was run: as §1
# ETV5 = ETV5 (Homo sapiens, UniProt P41161 1-510); details: protein: recombinant; tags: N-terminal GST; dsDNA, one strand shown
# Sequence of ETV5 (P41161 whole entry): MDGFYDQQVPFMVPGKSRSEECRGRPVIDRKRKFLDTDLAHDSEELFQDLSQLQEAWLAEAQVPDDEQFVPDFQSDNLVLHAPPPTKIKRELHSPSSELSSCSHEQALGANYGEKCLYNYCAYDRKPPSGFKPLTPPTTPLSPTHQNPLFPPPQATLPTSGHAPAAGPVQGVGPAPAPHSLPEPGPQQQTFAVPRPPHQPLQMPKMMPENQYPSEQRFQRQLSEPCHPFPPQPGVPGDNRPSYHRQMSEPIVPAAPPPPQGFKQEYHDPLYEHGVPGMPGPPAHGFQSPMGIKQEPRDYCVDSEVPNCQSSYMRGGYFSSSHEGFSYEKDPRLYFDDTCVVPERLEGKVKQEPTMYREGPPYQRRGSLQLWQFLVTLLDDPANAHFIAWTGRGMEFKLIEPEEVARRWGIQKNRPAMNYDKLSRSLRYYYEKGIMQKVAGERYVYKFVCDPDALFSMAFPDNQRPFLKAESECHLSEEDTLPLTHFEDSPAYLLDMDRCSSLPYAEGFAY
# How it was run: as §1
# HSF1 = HSF1 (Homo sapiens, UniProt Q00613 1-529); details: protein: recombinant; tags: N-terminal GST; chain copies: 3; dsDNA, one strand shown
# Sequence of HSF1 (Q00613 whole entry): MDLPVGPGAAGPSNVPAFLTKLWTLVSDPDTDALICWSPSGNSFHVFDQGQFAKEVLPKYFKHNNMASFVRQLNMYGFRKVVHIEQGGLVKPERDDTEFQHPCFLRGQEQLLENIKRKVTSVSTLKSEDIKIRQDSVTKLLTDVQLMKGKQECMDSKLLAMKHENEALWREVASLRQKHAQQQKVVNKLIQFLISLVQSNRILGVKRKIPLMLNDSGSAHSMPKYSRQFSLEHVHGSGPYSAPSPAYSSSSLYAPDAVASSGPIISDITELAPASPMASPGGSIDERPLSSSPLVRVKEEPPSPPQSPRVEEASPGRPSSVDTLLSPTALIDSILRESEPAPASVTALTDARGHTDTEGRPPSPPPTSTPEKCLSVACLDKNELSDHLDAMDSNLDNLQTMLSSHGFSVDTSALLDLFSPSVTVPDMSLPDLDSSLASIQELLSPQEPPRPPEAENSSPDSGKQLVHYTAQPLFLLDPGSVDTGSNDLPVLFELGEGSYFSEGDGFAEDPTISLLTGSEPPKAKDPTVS
# How it was run: as §1
# SPIC = biological target: T8, SPIC (Homo sapiens, UniProt Q8N5J4 1-248); details: protein: recombinant; tags: N-terminal GST; dsDNA, one strand shown
# T8 sequence: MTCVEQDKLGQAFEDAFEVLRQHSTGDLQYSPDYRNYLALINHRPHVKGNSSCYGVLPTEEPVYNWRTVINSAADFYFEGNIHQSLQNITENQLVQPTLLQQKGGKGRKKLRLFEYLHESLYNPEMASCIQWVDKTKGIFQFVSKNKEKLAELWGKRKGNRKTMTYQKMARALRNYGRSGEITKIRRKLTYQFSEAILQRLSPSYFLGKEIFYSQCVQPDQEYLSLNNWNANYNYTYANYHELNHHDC
# How it was run: as §1
# ELF4 = ELF4 (Homo sapiens, UniProt Q99607 1-663); details: protein: recombinant; tags: N-terminal GST; dsDNA, one strand shown
# Sequence of ELF4 (Q99607 whole entry): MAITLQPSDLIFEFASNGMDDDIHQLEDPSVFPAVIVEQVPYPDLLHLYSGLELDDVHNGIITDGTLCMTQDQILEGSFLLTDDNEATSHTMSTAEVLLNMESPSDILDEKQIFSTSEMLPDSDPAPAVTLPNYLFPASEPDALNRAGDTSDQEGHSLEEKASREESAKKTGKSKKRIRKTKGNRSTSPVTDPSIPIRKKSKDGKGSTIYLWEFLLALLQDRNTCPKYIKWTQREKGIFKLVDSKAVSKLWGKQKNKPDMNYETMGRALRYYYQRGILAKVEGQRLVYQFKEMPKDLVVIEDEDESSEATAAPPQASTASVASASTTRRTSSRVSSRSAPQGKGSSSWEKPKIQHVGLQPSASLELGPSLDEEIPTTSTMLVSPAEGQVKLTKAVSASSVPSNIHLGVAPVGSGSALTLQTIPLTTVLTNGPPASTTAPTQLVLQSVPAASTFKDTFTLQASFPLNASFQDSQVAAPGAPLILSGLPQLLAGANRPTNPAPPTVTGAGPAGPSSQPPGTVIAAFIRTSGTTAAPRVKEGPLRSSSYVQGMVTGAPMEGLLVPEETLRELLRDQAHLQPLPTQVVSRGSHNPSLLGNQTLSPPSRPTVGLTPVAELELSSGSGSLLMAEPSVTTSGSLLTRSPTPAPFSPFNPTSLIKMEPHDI
# How it was run: as §1
# ELK4 = biological target: T9, ELK4 (Homo sapiens, UniProt P28324-2 1-405); details: protein: recombinant; tags: N-terminal GST; dsDNA, one strand shown
# T9 sequence: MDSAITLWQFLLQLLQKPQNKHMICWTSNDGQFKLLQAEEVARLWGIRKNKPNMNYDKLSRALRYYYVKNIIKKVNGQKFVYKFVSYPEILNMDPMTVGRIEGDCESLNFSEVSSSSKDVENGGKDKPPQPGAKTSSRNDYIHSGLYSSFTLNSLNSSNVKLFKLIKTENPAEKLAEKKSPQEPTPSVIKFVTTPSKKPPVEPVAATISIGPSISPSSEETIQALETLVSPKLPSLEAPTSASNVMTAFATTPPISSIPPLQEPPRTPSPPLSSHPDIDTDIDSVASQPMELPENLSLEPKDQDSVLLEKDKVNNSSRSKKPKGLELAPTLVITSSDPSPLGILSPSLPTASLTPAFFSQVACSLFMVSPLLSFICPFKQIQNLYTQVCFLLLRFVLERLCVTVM
# How it was run: as §1
# ETV2 = biological target: T10, ETV2 (Homo sapiens, UniProt O00321 1-342); details: protein: recombinant; tags: N-terminal GST; dsDNA, one strand shown
# T10 sequence: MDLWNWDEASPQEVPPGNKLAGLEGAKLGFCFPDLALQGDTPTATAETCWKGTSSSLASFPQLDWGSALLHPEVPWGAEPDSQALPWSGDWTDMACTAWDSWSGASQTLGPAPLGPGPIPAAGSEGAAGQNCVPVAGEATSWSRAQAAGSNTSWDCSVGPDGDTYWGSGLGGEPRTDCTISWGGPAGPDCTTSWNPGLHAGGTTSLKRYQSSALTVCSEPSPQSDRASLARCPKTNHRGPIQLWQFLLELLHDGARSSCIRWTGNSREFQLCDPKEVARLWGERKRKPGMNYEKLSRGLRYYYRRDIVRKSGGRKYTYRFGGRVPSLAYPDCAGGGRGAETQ
# How it was run: as §1
# ELF3 = biological target: T11, ELF3 (Homo sapiens, UniProt P78545 1-371); details: protein: recombinant; tags: N-terminal GST; dsDNA, one strand shown
# T11 sequence: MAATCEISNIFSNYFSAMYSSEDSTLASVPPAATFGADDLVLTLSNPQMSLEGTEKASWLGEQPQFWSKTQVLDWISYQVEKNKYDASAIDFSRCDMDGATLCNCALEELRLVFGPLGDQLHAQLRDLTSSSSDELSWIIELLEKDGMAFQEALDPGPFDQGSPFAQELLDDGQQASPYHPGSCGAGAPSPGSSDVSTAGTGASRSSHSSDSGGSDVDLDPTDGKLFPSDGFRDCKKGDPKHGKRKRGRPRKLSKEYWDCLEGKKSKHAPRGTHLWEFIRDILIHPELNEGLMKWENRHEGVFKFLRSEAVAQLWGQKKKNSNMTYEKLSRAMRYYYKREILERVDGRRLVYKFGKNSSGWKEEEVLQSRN
# How it was run: as §1
# CRX = CRX (Homo sapiens, UniProt O43186 1-299); details: protein: recombinant; tags: N-terminal GST; dsDNA, one strand shown
# Sequence of CRX (O43186 whole entry): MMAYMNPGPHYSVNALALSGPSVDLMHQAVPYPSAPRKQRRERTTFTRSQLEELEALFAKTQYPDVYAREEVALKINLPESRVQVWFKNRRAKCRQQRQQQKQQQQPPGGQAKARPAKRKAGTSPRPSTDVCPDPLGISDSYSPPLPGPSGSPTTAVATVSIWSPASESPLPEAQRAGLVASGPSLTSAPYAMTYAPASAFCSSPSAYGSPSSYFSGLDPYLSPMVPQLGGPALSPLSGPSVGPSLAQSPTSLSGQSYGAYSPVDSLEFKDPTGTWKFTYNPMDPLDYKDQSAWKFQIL
# How it was run: as §1
# ETV1 = ETV1 (Homo sapiens, UniProt P50549 1-477); details: protein: recombinant; tags: N-terminal GST; dsDNA, one strand shown
# Sequence of ETV1 (P50549 whole entry): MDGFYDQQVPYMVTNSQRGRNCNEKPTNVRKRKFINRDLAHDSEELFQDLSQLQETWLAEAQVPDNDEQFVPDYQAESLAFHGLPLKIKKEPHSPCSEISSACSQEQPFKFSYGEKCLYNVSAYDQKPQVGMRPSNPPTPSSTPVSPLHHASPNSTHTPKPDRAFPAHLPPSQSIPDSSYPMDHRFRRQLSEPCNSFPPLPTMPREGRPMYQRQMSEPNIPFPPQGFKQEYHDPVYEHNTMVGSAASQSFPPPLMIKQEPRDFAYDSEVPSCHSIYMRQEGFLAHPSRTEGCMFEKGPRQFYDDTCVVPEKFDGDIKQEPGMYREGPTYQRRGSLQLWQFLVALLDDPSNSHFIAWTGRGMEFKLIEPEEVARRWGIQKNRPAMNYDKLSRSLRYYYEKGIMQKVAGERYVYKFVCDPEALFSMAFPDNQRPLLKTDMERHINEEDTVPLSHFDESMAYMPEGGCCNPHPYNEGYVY
# How it was run: as §1
sequence,measurement,setting,value
AAAACG,binding signal,FLI1,"1.13 fold enrichment (6-mer frequency, TF over GST control)"
same,binding signal,ELK1,"1.19 fold enrichment (6-mer frequency, TF over GST control)"
same,binding signal,GABPA,"1.14 fold enrichment (6-mer frequency, TF over GST control)"
same,binding signal,ERG,"1.21 fold enrichment (6-mer frequency, TF over GST control)"
same,binding signal,ELF1,"1.16 fold enrichment (6-mer frequency, TF over GST control)"
same,binding signal,EHF,"1.17 fold enrichment (6-mer frequency, TF over GST control)"
same,binding signal,SPI1,"1.43 fold enrichment (6-mer frequency, TF over GST control)"
same,binding signal,SPIB,"1.11 fold enrichment (6-mer frequency, TF over GST control)"
same,binding signal,ELK3,"1.14 fold enrichment (6-mer frequency, TF over GST control)"
same,binding signal,FEV,"1.18 fold enrichment (6-mer frequency, TF over GST control)"
same,binding signal,ETV5,"1.29 fold enrichment (6-mer frequency, TF over GST control)"
same,binding signal,HSF1,"1.06 fold enrichment (6-mer frequency, TF over GST control)"
same,binding signal,SPIC,"1.3 fold enrichment (6-mer frequency, TF over GST control)"
same,binding signal,ELF4,"1.22 fold enrichment (6-mer frequency, TF over GST control)"
same,binding signal,ELK4,"1.19 fold enrichment (6-mer frequency, TF over GST control)"
same,binding signal,ETV2,"1.24 fold enrichment (6-mer frequency, TF over GST control)"
same,binding signal,ELF3,"1.16 fold enrichment (6-mer frequency, TF over GST control)"
same,binding signal,CRX,"1.05 fold enrichment (6-mer frequency, TF over GST control)"
same,binding signal,ETV1,"1.21 fold enrichment (6-mer frequency, TF over GST control)"
